# The panel holds about 83,000 compounds, 20% with a hit somewhere; the sample as a whole holds those more often.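 Single-dose data. Exposure time 48 hours. Values below 10 considered active.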 Calls of active or inactive are those of the source.
# How the values were obtained:
# Assay in all cases: NCI-60 one-dose screen, 48 h (100 = growth as untreated, 0 = no growth, -100 = all killed)
# SR leukemia = details: 10 µM unless noted
# RPMI-8226 leukemia = details: 10 µM unless noted
# OVCAR-8 ovarian = details: 10 µM unless noted
# OVCAR-5 ovarian = details: 10 µM unless noted
# OVCAR-4 ovarian = details: 10 µM
# SK-OV-3 ovarian = details: 10 µM unless noted
# IGROV1 ovarian = details: 10 µM unless noted
# OVCAR-3 ovarian = details: 10 µM unless noted
# HS 578T breast = details: 10 µM unless noted
# NCI/ADR-RES ovarian = details: 10 µM unless noted
Structure (SMILES),growth (SR leukemia),growth (RPMI-8226 leukemia),growth (OVCAR-8 ovarian),growth (OVCAR-5 ovarian),growth (OVCAR-4 ovarian),growth (SK-OV-3 ovarian),growth (IGROV1 ovarian),growth (OVCAR-3 ovarian),growth (HS 578T breast),growth (NCI/ADR-RES ovarian)
Cc1cc(C)c(-c2cc(O)c(-c3c(C)cc(C)cc3C)cc2O)c(C)c1,19.9% (inactive),42.3% (inactive),49.4% (inactive),50.7% (inactive),58.9% (inactive),4.25% (active),70.3% (inactive),-25.7% (active),11.9% (inactive),57.9% (inactive)
C=CC1=C(C)C2=NC1=CC1=NC(=CC3=C(C)C4=C(O)C(C(=O)O)C(=C5NC(=C2)C(C)C5CCC(=O)O)C4=N3)C(CC)=C1C (stereo not drawn),95.5% (inactive),102% (inactive),107% (inactive),114% (inactive),103% (inactive),119% (inactive),106% (inactive),107% (inactive),105% (inactive),114% (inactive)
O=C(OCc1ccc2c(Cl)cc(Cl)c(O)c2n1)N1CCN(C(=O)c2cc3cc(F)ccc3[nH]2)CC1,16.7% (inactive),21.4% (inactive),7.64% (active),40.7% (inactive),40% (inactive),19.3% (inactive),11.2% (inactive),-44.1% (active),12.5% (inactive),2.35% (active)
C#CCOc1ccc(C2=NN(CC3CC3)C3N=C(Cl)c4ncn(CC5CC5)c4N23)cc1OCC#C (stereo not drawn),65.7% (inactive),73.7% (inactive),71.6% (inactive),96.6% (inactive),71.3% (inactive),73.8% (inactive),67.8% (inactive),90.4% (inactive),79.4% (inactive),85.3% (inactive)
C#CCC(C(=O)OCC)C(=O)OCC,99.9% (inactive),102% (inactive),105% (inactive),94.9% (inactive),128% (inactive),99.5% (inactive),117% (inactive),103% (inactive),104% (inactive),105% (inactive)
O=C(O)CC1CCCCC1c1ccccc1 (stereo not drawn),98.5% (inactive),104% (inactive),106% (inactive),102% (inactive),109% (inactive),104% (inactive),108% (inactive),118% (inactive),83% (inactive),114% (inactive)
O=[N+]([O-])c1cccc(N=NNc2cccc([N+](=O)[O-])c2)c1,95.1% (inactive),86% (inactive),99.5% (inactive),94.6% (inactive),88.7% (inactive),104% (inactive),125% (inactive),101% (inactive),101% (inactive),94.4% (inactive)
CCOc1ccc(/C=C(\C#N)c2cc3ccccc3[nH]2)cc1,18.2% (inactive),79.7% (inactive),65.4% (inactive),76.5% (inactive),82.5% (inactive),67.8% (inactive),56% (inactive),41.9% (inactive),66.4% (inactive),26.1% (inactive)
O=C(CCN1CCCCC1)c1ccc(Cl)cc1,112% (inactive),85.8% (inactive),113% (inactive),102% (inactive),105% (inactive),103% (inactive),107% (inactive),106% (inactive),108% (inactive),114% (inactive)
Nc1nc(N)c2c(n1)NC(c1ccc(F)cc1)C1CCc3ccccc3C1=N2 (stereo not drawn),9.32% (active),42.3% (inactive),70.4% (inactive),110% (inactive),36% (inactive),63.9% (inactive),83.6% (inactive),48.2% (inactive),84.1% (inactive),43.7% (inactive)
O=C(NCCO)c1cccnc1,103% (inactive),95.4% (inactive),102% (inactive),103% (inactive),110% (inactive),97.4% (inactive),100% (inactive),111% (inactive),92.1% (inactive),96.5% (inactive)
Oc1cc(Nc2ccnc3cc(Cl)ccc23)c2ncccc2c1,37% (inactive),53.5% (inactive),70.3% (inactive),104% (inactive),44.4% (inactive),85.4% (inactive),94.3% (inactive),81% (inactive),62.1% (inactive),51.8% (inactive)
COc1cc2c(c(Br)c1N)-c1cc(Br)c(N)cc1C2=O,47.2% (inactive),85.9% (inactive),29.1% (inactive),16.3% (inactive),22.2% (inactive),74.5% (inactive),31.9% (inactive),83.4% (inactive),38.1% (inactive),47.8% (inactive)
Cn1cc(-c2noc(-c3cn(C)c4ncc(F)cc34)n2)c2cc(Cl)ccc21,34.5% (inactive),67% (inactive),48.7% (inactive),61.9% (inactive),-50.6% (active),87.8% (inactive),51.7% (inactive),19.7% (inactive),47% (inactive),67.9% (inactive)
O=C(NCc1ccc(Cn2c(=O)sn(-c3ccccc3)c2=O)cc1)OCc1ccc2c(Br)cc(Br)c(O)c2n1,4.62% (active),-17.7% (active),0.865% (active),-62.7% (active),-52.9% (active),55.2% (inactive),-80.4% (active),-90.9% (active),-1.98% (active),-1.25% (active)
CCOC(=O)Nc1ccc2c(c1)/C(=N\NC(=S)NC)c1ccccc1-2,63.9% (inactive),58.7% (inactive),83% (inactive),97.8% (inactive),92.3% (inactive),112% (inactive),100% (inactive),95.6% (inactive),90.4% (inactive),76.7% (inactive)
CCCCC(CC)COC(=O)C[N+](C)(C)CCOC(c1ccccc1)c1ccccc1 (stereo not drawn),-30.2% (active),-61% (active),48.8% (inactive),75.6% (inactive),22.9% (inactive),59% (inactive),-0.732% (active),19.2% (inactive),69.7% (inactive),99.1% (inactive)
Cc1nc(Cl)c2c(n1)N(C)c1ccc(Cl)cc1C(C)C2 (stereo not drawn),83.2% (inactive),66.8% (inactive),95.9% (inactive),101% (inactive),83% (inactive),86.3% (inactive),92.7% (inactive),98.7% (inactive),42.5% (inactive),95.8% (inactive)
COc1cc(-c2nc(SCCC(C)C)nc(Nc3ccc(S(N)(=O)=O)cc3)c2C#N)cc(OC)c1OC,-18.5% (active),-0.242% (active),29.9% (inactive),53.9% (inactive),19.8% (inactive),76.5% (inactive),40.5% (inactive),32.5% (inactive),40.5% (inactive),37.6% (inactive)
O=C1COCCN1c1ccc(NCc2cn(Cc3ccc(F)cc3)c3ccccc23)cc1,94.4% (inactive),41.7% (inactive),70.5% (inactive),-40.3% (active),-6.07% (active),20.3% (inactive),-18.9% (active),3.96% (active),72% (inactive),72.1% (inactive)

Structure (SMILES),growth (SR leukemia),growth (RPMI-8226 leukemia),growth (OVCAR-8 ovarian),growth (OVCAR-5 ovarian),growth (OVCAR-4 ovarian),growth (SK-OV-3 ovarian),growth (IGROV1 ovarian),growth (OVCAR-3 ovarian),growth (HS 578T breast),growth (NCI/ADR-RES ovarian)
O=C(CCN1CCCCC1)c1ccc2ccccc2c1,103% (inactive),77.5% (inactive),99.9% (inactive),117% (inactive),114% (inactive),105% (inactive),104% (inactive),98.6% (inactive),104% (inactive),109% (inactive)
CCCn1ccnc1C(O)c1ccc(OCc2ccccc2)c(OC)c1 (stereo not drawn),96.1% (inactive),93.9% (inactive),96.7% (inactive),93.3% (inactive),96.5% (inactive),87.7% (inactive),96.9% (inactive),95.7% (inactive),109% (inactive),91.3% (inactive)
N#CCCc1c[nH]c2ccccc12,91.5% (inactive),92.7% (inactive),91.9% (inactive),102% (inactive),93% (inactive),88.9% (inactive),103% (inactive),98.7% (inactive),94.3% (inactive),99.3% (inactive)
CC1Cc2c(ncnc2-n2cnc3ccccc32)N(C)c2ccccc21 (stereo not drawn),15.2% (inactive),26.2% (inactive),44.1% (inactive),95.2% (inactive),65.2% (inactive),17.2% (inactive),62.5% (inactive),14.7% (inactive),36.6% (inactive),9.36% (active)
CCOc1ccc2sc(NS(=O)(=O)c3ccc(N)cc3)nc2c1,95.4% (inactive),96.5% (inactive),105% (inactive),109% (inactive),105% (inactive),101% (inactive),95.8% (inactive),115% (inactive),106% (inactive),113% (inactive)
CCCCCn1sc(=O)n(Cc2ccc(CNC(=O)OCc3ccc4cccc(O)c4n3)cc2)c1=O,4.06% (active),-14.6% (active),8.91% (active),-42.3% (active),-50.6% (active),41.7% (inactive),-85.9% (active),-84.5% (active),10.8% (inactive),-11.6% (active)
Nc1nc(Nc2ccccc2)c2ncn(Cc3ccc4c(c3)OCO4)c2n1,13.6% (inactive),30.6% (inactive),55.1% (inactive),71.5% (inactive),66.9% (inactive),51.2% (inactive),64.2% (inactive),24.1% (inactive),42.8% (inactive),9.58% (active)
CCOC(=O)COc1c(C)cc(SSc2cc(C)c(OCC(=O)OCC)c(C)c2)cc1C,90.9% (inactive),90.6% (inactive),102% (inactive),128% (inactive),93.1% (inactive),106% (inactive),96.5% (inactive),107% (inactive),122% (inactive),110% (inactive)
CN(Cc1cccc(C(F)(F)F)c1)C(=O)[C@@H](CC(=O)N1CCC(N2CCCCC2)CC1)N1C(=O)[C@@H](N2C(=O)OC[C@@H]2c2ccccc2)[C@H]1/C=C/c1ccccc1,54.3% (inactive),66.9% (inactive),93.2% (inactive),104% (inactive),74.2% (inactive),86.2% (inactive),89.6% (inactive),92.9% (inactive),61% (inactive),99.2% (inactive)
O=[N+]([O-])c1cc(CCl)ccc1OCCBr,102% (inactive),93.5% (inactive),101% (inactive),108% (inactive),97% (inactive),102% (inactive),107% (inactive),105% (inactive),108% (inactive),110% (inactive)
Cc1cc[n+](CCCCCCCCCC[n+]2ccc(C)cc2)cc1,98.9% (inactive),102% (inactive),99% (inactive),97.9% (inactive),99.4% (inactive),97.8% (inactive),112% (inactive),99.4% (inactive),102% (inactive),94.3% (inactive)
CC(C)CCNCC(C)(C)O,97.9% (inactive),120% (inactive),99.4% (inactive),101% (inactive),115% (inactive),110% (inactive),118% (inactive),119% (inactive),118% (inactive),118% (inactive)
CCOC(=O)C1=C(C(=O)c2ccc(Br)cc2)C(c2ccc(Br)cc2)NC(=S)N1 (stereo not drawn),108% (inactive),111% (inactive),97.8% (inactive),108% (inactive),107% (inactive),110% (inactive),92% (inactive),105% (inactive),,103% (inactive)
CCCCCCNC(=O)Nc1ncnc2c1ncn2-c1ccccc1,99.5% (inactive),91.4% (inactive),91.3% (inactive),88.9% (inactive),85.3% (inactive),87.5% (inactive),88.1% (inactive),111% (inactive),97.6% (inactive),91.1% (inactive)
Cc1ccc(S(=O)(=O)n2cc(C(=O)C(=O)N3CCCCC3)c3ccccc32)cc1,57.6% (inactive),45.9% (inactive),91.9% (inactive),76.3% (inactive),49.9% (inactive),92% (inactive),71.9% (inactive),77% (inactive),,73.8% (inactive)
CC(=O)Nc1ccc(C=Nc2ccc3ccccc3c2)cc1,104% (inactive),101% (inactive),108% (inactive),117% (inactive),108% (inactive),109% (inactive),105% (inactive),122% (inactive),,115% (inactive)
CSc1nc(=S)c2nc(SC)n(-c3ccccc3)c2[nH]1,104% (inactive),90.7% (inactive),100% (inactive),104% (inactive),104% (inactive),96.4% (inactive),101% (inactive),105% (inactive),,101% (inactive)
COc1ccc(C2NC(=O)C(C#N)c3c2sc2c(F)cccc32)cc1 (stereo not drawn),22.2% (inactive),63.2% (inactive),69.8% (inactive),85.6% (inactive),71.4% (inactive),63.2% (inactive),41.1% (inactive),0.617% (active),,27.3% (inactive)
O=C1/C(=C/c2ccc(OCc3ccccc3)cc2)Oc2cc(OCCN3CCCCC3)ccc21,13.3% (inactive),54% (inactive),89.8% (inactive),88.8% (inactive),61.2% (inactive),104% (inactive),87% (inactive),88.1% (inactive),,79.2% (inactive)
CCN(CC)CCCOc1ccc2c(c1)O/C(=C\c1cccc(OC)c1)C2=O,63.3% (inactive),96.2% (inactive),90.8% (inactive),95.7% (inactive),94.2% (inactive),115% (inactive),97.7% (inactive),91.2% (inactive),,94.8% (inactive)

# Reference: PubChem BioAssay (NCI)
